The record followed here is PubChem BioAssay.

A short description of assay [1]: glutamate transport activators, MN-1 cells, MN-1 cell line (AID 1612).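 Note: tested at 1 µM final; 0% = mean of DMSO vehicle wells on each plate; positive means more glutamate uptake than control and negative means less.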 Conditions: MN-1 motor neuron cells, stronger effect = higher value.
Assay [2] is described as follows: 75Q-TubH aggregate inhibition, S. cerevisiae, yeast (AID 1616). The note with it: S. cerevisiae 75Q-TubH polyglutamine aggregation suppression; stronger effect = higher value.

In assay [1], `CN(C)C(=S)SSC(=S)N(C)C` showed a glutamate uptake change of 7.76%. In assay [2], this molecule returned an aggregation suppression score of 0.0152.
